# Screening data: PubChem BioAssay, Broad Institute
# The sample as a whole holds a higher share of hits than the screen did.
# ROS inducer: inducers of reactive oxygen species in cancer cells. U2OS ROS induction, H2DCF-DA fluorescence. ROS induction (% of piperlongumine), % at 10 µM. actives 2% (n = 46,000). AID 624156; in the data active = ROS induction above about 79%, passing the limit was not always enough;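 note: 0% = DMSO vehicle median and 100% = reference compound median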
# An asterisk follows results filed as active.
SMILES,ROS inducer
CCCOc1ccc(/C=C/C(=O)Nc2ccc(S(=O)(=O)Nc3ncccn3)cc2)cc1,17
O=C(Cn1ncc2ccccc21)NC1CCCc2ccccc21 (stereo not given),-3
C[C@@H]1CCCCO[C@H](CN(C)C(=O)Nc2ccc(F)cc2)[C@@H](C)CN([C@H](C)CO)C(=O)c2cc(NS(=O)(=O)c3cccs3)ccc2O1,5
C[C@@H]1CN([C@H](C)CO)C(=O)c2cccc(NC(=O)CCCCCC(=O)Nc3ccccc3N)c2O[C@H]1CN(C)Cc1ccc(-c2ccccc2)cc1,126*
CC(C)CNC(=S)N1CCCC1,-11
[N-]=[N+]=NCc1ccccc1C[C@@]1(C(=O)N2CCOCC2)N=C(c2ccc(OCCCO)cc2)O[C@@H]1c1ccccc1,53
Cn1cnnc1SCc1ccc(-c2csnn2)cc1,7
COc1ccc(C#Cc2cnc3c(c2)C(=O)N([C@H](C)CO)C[C@H](C)[C@H](CN(C)C)O3)cc1OC,30
C[C@H]1CN([C@@H](C)CO)C(=O)c2cccc(NC(=O)c3ccc(-c4nccs4)cc3)c2O[C@H]1CN(C)Cc1ccc(C(F)(F)F)cc1,109*
Cc1cc(C)c2c(n1)sc1c(=O)n(/N=C/c3ccccc3)cnc12,27
Cc1cc(C)c2c(n1)sc1c(=O)n(NC(=O)Nc3ccccc3)c(C)nc12,12
CCc1cc(=O)oc2c(C)c(OC)ccc12,-12
Fc1ccc(-n2nnc3c(SCc4ccc(C(F)(F)F)cc4)ncnc32)cc1,18
O=C(O)CCN1C(=O)/C(=C/c2ccccn2)SC1=S,7
COc1cc2c(cc1OC)CN(C(=O)[C@@H]1[C@H]3C(=O)O[C@H](c4ccccc4)[C@H](c4ccccc4)N3[C@H](c3ccc(OCCO)cc3)[C@@]13C(=O)Nc1ccccc13)CC2,98*
CC1CCCCN1CCNC(=O)CCc1nnc2n(Cc3ccc(F)cc3)c(=O)c3ccccc3n12 (stereo not given),-4
CC1=CC(C)C2(COC(=O)Nc3ccccc3)COC(c3cccnc3)C1C2C (stereo not given),-2
COc1cc(OC)cc(-c2nnc(SCc3cccc(C(=O)O)c3)o2)c1,23
Cc1cc(C(=O)Nc2cccc3c2O[C@@H](CN(C)Cc2ccccc2)[C@@H](C)CN([C@@H](C)CO)C3=O)n(C)n1,-5
CC(=O)N1CCSc2cc(S(=O)(=O)Nc3cccc(C)c3)ccc21,19
Clc1cccc(/C=N/N2CCN(Cc3ccccc3)CC2)c1Cl,-11
Nc1ccc2nc(NC(=O)C34CC5CC(CC(C5)C3)C4)sc2c1,64
C[C@@H]1CN([C@@H](C)CO)C(=O)c2cc(NC(=O)Nc3cccc4ccccc34)ccc2O[C@@H]1CN(C)Cc1ccc2c(c1)OCO2,-8
C[C@@H]1CN([C@@H](C)CO)C(=O)CCCn2nncc2CO[C@H]1CN(C)S(=O)(=O)c1ccc(Oc2ccccc2)nc1,138*
CCOC(=O)c1n[nH]c2c1CCCC2,-9
SMILES,ROS inducer
COC(=O)c1cc(NC(=O)CN(c2ccccc2F)S(C)(=O)=O)ccc1Cl,0
CCC(C)NC(=O)c1csc2c1CCCC2 (stereo not given),41
CCC(NC(=O)Nc1ccccc1C(=O)OC)(C(F)(F)F)C(F)(F)F,55
Cn1c(-c2nonc2NC(=O)c2ccccc2Br)nc2ccccc21,102*
CCOC(=O)C1=CN(c2ccc(C)c(C)c2)C=C(C(=O)OCC)C1c1ccccc1F,96*
O=C(NCc1ccco1)c1cnn2c(C(F)F)cc(-c3ccccc3)nc12,193*
CC(=O)Oc1ccc2cc(-c3nc4c(s3)CCc3ccccc3-4)c(=O)oc2c1,129*
COc1ccc(-n2ncc3c(N(Cc4ccccc4)Cc4ccccc4)ncnc32)cc1,35
CN1C(=O)NC(c2ccccc2)C2=C1CC(C)(C)CC2=O (stereo not given),4
C[C@H](CO)N1C[C@H](C)[C@@H](CN(C)C(=O)Nc2ccc3c(c2)OCO3)Oc2ccc(NC(=O)Nc3ccc(F)cc3)cc2C1=O,-8
Cn1nc(C(=O)NCCN(Cc2ccco2)C2CCCC2)c2c1-c1ccccc1OC2,15
COc1ccc(CCNC(=O)[C@@]2(Sc3ccc(C)cc3)CC(=O)N(C3CCCCC3)[C@@H]2c2ccc(CO)cc2I)cc1,160*
COC(=O)c1sc(S(=O)(=O)N2CCN(c3ccccc3OC)CC2)c(C(=O)OC)c1C,-5
C[C@H]1CN([C@@H](C)CO)C(=O)c2cc(NC(=O)Nc3cccc4ccccc34)ccc2O[C@H]1CN(C)Cc1ccc2c(c1)OCO2,6
O=C(NCCN1CCC(Cc2ccccc2)CC1)c1ccc(-c2ccccc2)s1,0
C[C@@H]1CCCCO[C@@H](CN(C)C(=O)C2CCCCC2)[C@@H](C)CN([C@H](C)CO)C(=O)c2cc(NS(=O)(=O)c3ccccc3)ccc2O1,110*
Cc1nc2ccccc2n1Cc1cccc(Cl)c1,-13
CCC1CCc2nc3sc(C(=O)Nc4ccccc4C(F)(F)F)c(N)c3cc2C1 (stereo not given),-2
CCN(C(=O)CSc1ncnc2c1sc1ccccc12)c1cccc(C)c1,45
C[C@@H]1CCCCO[C@H](CN(C)S(=O)(=O)c2ccc(F)cc2)[C@@H](C)CN([C@H](C)CO)C(=O)c2cc(NC(=O)NC3CCCCC3)ccc2O1,166*
CCC(=O)c1ccc(N2CCN(C(=O)c3ccco3)CC2)c(F)c1,12
C=C1C(=O)OC2C3=C(C)C(=O)CC3C(C)CC(O)C12 (stereo not given),72
CS/C(NC1CCCCC1)=C(/C#N)S(=O)(=O)c1ccc(Cl)cc1,45
C[C@@H]1CN([C@H](C)CO)C(=O)c2cccc(NC(=O)CCCCCC(=O)Nc3ccccc3N)c2O[C@@H]1CN(C)CC1CC1,-4
CNC(=S)N(Cc1ccc(OC)cc1OC)c1ccc(I)cc1,14
SMILES,ROS inducer
CCc1cc(C(c2ccc(Cl)cc2)N2CCN(CCO)CC2)c(NC(=O)c2ccccc2)s1 (stereo not given),89*
CCOc1ccc([C@H]2[C@@H]3CN(Cc4ccccc4)CC=C3C(C#N)=C(N)C2(C#N)C#N)cc1,48
C[C@@H]1CN([C@@H](C)CO)C(=O)c2cccc(NC(=O)CCCCCC(=O)Nc3ccccc3N)c2O[C@H]1CN(C)Cc1ccc(Cl)c(Cl)c1,154*
O=C(c1cc2ccccc2o1)N1CCCc2ccccc21,4
COc1cc(-c2nnc(SCC(=O)c3ccc(Cl)cc3)n2-c2ccccc2)cc(OC)c1OC,0
NC(=O)[C@H]1[C@@H]2C(=O)O[C@@H](c3ccccc3)[C@@H](c3ccccc3)N2[C@@H](c2ccc(OCCO)cc2)[C@]12C(=O)Nc1ccc(C#CC3=CCCCC3)cc12,28
COc1ccc(CC(=O)N(C)C)cc1,-13
Cc1ccnc(N=Cc2c(C)[nH]n(-c3ccccc3)c2=O)c1,68
Cc1ccc(S(=O)(=O)N(C)C2CCCCC2)cc1-c1nnc2c3ccccc3c(C)nn12,35
CNC[C@H]1Oc2ccc(NS(=O)(=O)c3c(C)noc3C)cc2CC(=O)N([C@@H](C)CO)C[C@H]1C,7
CCC(C(=O)NC1CCCC1)n1c(SCc2ccc(C)cc2)nc2ccncc21 (stereo not given),53
O=C1O[C@@H](c2ccccc2)[C@@H](c2ccccc2)N2[C@@H](c3ccccc3OCCO)[C@]3(C(=O)Nc4ccc(C#CCCO)cc43)[C@@H](C(=O)N3CCCCCCC3)[C@H]12,221*
Cc1ccc(C)c(NC(=O)C(C)n2sc3ccccc3c2=O)c1 (stereo not given),-11
COc1ccc(CN(C)C[C@H]2Oc3ccc(NC(=O)Nc4ccc(OC)cc4)cc3CC(=O)N([C@@H](C)CO)C[C@@H]2C)cc1,11
